# In all, about 65,000 compounds went through this assay and about 640 (0.98%) were called active. What follows is part of a selection rich in actives, with near analogues and random picks from the rest. Values without a mark were called inactive.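 The calls were made as follows: active = inhibition above a set limit, the mean inhibition across every tested compound plus 3 SD (cut at about 29% in these data); inactive = the rest.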
# Molecular target: 5-hydroxytryptamine receptor 1E (Homo sapiens) (UniProt P28566)
# Sequence (P28566 whole entry, looked up): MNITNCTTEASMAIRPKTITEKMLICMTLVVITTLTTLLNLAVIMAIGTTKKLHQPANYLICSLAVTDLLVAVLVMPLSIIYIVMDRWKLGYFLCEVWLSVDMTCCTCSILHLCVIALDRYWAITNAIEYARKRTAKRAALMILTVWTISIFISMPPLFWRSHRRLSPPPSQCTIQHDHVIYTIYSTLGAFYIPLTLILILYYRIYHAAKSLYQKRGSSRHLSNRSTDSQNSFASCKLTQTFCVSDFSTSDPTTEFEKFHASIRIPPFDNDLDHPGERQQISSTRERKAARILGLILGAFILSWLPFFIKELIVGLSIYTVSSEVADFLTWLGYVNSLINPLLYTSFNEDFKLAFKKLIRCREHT
# Assay: blockade of human serotonin 5HT1E receptor – cell-based, HTS, primary screen (AID 571);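 also: signal is the 460 over 535 nm emission ratio of beta-lactamase substrate; 0% = agonist plus DMSO wells and 100% = wells without agonist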
# Conditions: CHO 5-HT1E Ga15 NFAT-bla reporter, FRET, antagonist; at 6 µM; active compounds read high
row,SMILES,inhibition
1,CCCCCC(=O)Nc1ccc2oc(-c3ccncc3)nc2c1,4%
2,CC1(C)CC(=O)C=C(NCCCNC2CCCCC2)C1,7.98%
3,O=C(c1ccco1)N1CCN(CC(=O)N(C2CCCCC2)C2CCS(=O)(=O)C2)CC1 (stereo unspecified),16.6%
4,Cc1ccc(SCc2cc(=O)[nH]c(N3CCCCC3)n2)cc1,2.38%
5,COc1ccc(-c2nnco2)cc1OC,3.01%
6,COc1ccc(N=Cc2c(O)[nH]c3ccccc23)cc1OC,-3.2%
7,CCOc1cc(C(=O)N2CCc3cc(OC)c(OC)cc3C2)ccc1OC(F)F,90.1% (active)
8,Cc1cc(C)cc(OCc2nnc(SCC(=O)OC3CCCCC3)o2)c1,1.45%
9,COC(=O)c1ccc(NC(=O)CN(c2ccc(C)cc2)S(=O)(=O)c2c(C)n[nH]c2C)cc1,3.08%
10,Cc1ccc(-c2noc(CSc3nnnn3-c3ccccc3)n2)cc1,4.04%
11,COc1ccccc1-c1nc(C(F)(F)F)c(OC)o1,-6.75%
12,COc1c(C)cccc1C(=O)Nc1cc(Cl)ccc1N1CCOCC1,0.53%
13,CC1CCCC(NC(=O)CSc2nccn2C)C1C (stereo unspecified),2.04%
14,Cc1ccc(Nc2cc(=O)n(C3CCCCC3)c(=O)[nH]2)cc1C,-5.13%
15,COc1ccc(S(=O)(=O)N(C)CC(=O)Nc2ccc3c(c2)OCCO3)cc1OC,10.4%
16,COc1ccc(Br)cc1S(=O)(=O)N1CCN=C1C,-3.84%
17,CC(C)(C)c1cc(C(=O)NCc2cccnc2)ccn1,-1.08%
18,Cc1ccc2c(c1)N(CCCC(=O)NCc1cccnc1)C(=O)CO2,10.1%
19,CCOc1ccc(C(=O)Nc2ccncc2)cc1,5.74%
20,Cc1cccc(NC(=O)CN2CCCN(S(=O)(=O)c3ccc(Br)s3)CC2)c1,12.7%
21,Fc1ccc2[nH]c3c(N4CCN(Cc5ccc6c(c5)OCO6)CC4)ncnc3c2c1,27.4%

row,SMILES,inhibition
1,COC(=O)c1ccc(CSc2nc3ccccc3c(=O)n2-c2cccc(OC)c2)o1,39.7% (active)
2,COc1ccc(CCNC(=O)c2ccc3c(c2)NC(=O)C(N2CCOCC2)S3)cc1OC (stereo unspecified),-4.16%
3,COC(=O)c1ccc(CSc2ccccc2C)o1,1.46%
4,Nc1ccc(SCCN2C(=O)c3ccccc3C2=O)cc1,-1.04%
5,c1ccc(-c2cn3cccnc3n2)cc1,-0.19%
6,COCCNc1nc(-n2nc(C)cc2C)nc2sc3c(c12)CCCC3,22.7%
7,O=C(CCSCCc1ccccn1)Nc1nccs1,-8.42%
8,O=C1c2ccccc2-c2ncnc3c(N4CCOCC4)cc(N4CCOCC4)c1c23,38.7% (active)
9,COCCN1Cc2cccc(C(=O)Nc3ccccc3OC)c2C1=O,8.66%
10,COc1ccc(C)c(Cn2c(-c3nonc3N)nc3ccccc32)c1,33.6% (active)
11,CC(=O)c1ccc(Oc2cc(C)nc(-n3nc(C)cc3C)n2)cc1,78.3% (active)
12,O=S(=O)(c1ccccc1)N(CC(O)CN1CCCCC1)c1ccccc1 (stereo unspecified),-17.2%
13,COc1ccc(-c2c3c(=O)n(C)c(=O)n(C)c3cn2-c2cccc(OC)c2)cc1,6.73%
14,Cc1ccc(NC(=O)N2CCC(C(=O)NCc3ccc(F)cc3)CC2)cc1,-1.42%
15,O=S(=O)(NCc1ccccn1)c1ccc(F)cc1,0.49%
16,Cc1cc(C)n2nc(C(=O)Oc3ccc4c(c3)OCO4)nc2n1,-5.31%
17,CCSc1ncnc2c(C#N)c3n(c12)CCCCC3,47.6% (active)
18,CCOC(=O)N1CCN(S(=O)(=O)c2ccc(C(=O)Nc3ccc(F)cc3F)cc2)CC1,38.3% (active)
19,Cc1cccc(NC(=O)CSc2nnc(NC(=O)CN3CCOCC3)s2)c1,-3.22%
20,O=C(Cn1nnc2ccccc2c1=O)Nc1cc(C(F)(F)F)ccc1N1CCOCC1,5.96%
21,COCCNC(=O)CN(C(=O)CCC(=O)Nc1cc(C)on1)c1ccc(C)cc1C,-0.23%

row,SMILES,inhibition
1,CN1CCN(Cc2nc3c(c(=O)n(C)c(=O)n3C)n2Cc2cccc3ccccc23)CC1,1.52%
2,Cc1nnc2sc(-c3ccco3)nn12,-3.05%
3,Cn1c(-c2ccco2)nc2cc3ccccc3cc21,1.87%
4,Cc1ccc(-c2c3c(=O)n(C)c(=O)n(C)c3cn2-n2cnnc2)cc1,30.5% (active)
5,CN(C)CCCNC(=O)c1ccc2[nH]c3ccccc3c2c1,-3.46%
6,CCN(Cc1nc2ccccc2c(=O)[nH]1)Cc1cc(=O)oc2cc(C)c(C)cc12,-2.39%
7,CC(NC(=O)c1ccco1)C(=O)Nc1nc(-c2ccccn2)cs1 (stereo unspecified),-4.44%
8,COc1ccc(Nc2oc(-c3ccccc3Cl)nc2C#N)cc1,75% (active)
9,O=C(NCc1ccco1)c1cccn2c(=O)c3cc(Br)ccc3nc12,11.4%
10,c1cnn(-c2cc(N3CCOCC3)ncn2)c1,-8.12%
11,CCc1nnc(NC(=O)c2nc3nccc(C)n3n2)s1,-0.48%
12,O=S(N1CCCCCC1)C12CC3CC(CC(C3)C1)C2 (stereo unspecified),-12.6%
13,O=C(CNC(=O)c1ccc(Cl)cc1Cl)NCC(=O)Nc1ccccc1N1CCOCC1,5.85%
14,Cc1ccc(N(CC(O)CN2CCCC2)S(=O)(=O)c2ccccc2)cc1 (stereo unspecified),-0.23%
15,CCOC(=O)N1CCC(NC(=O)Cc2cn(C)c3ccccc23)CC1,-14.8%
16,Cc1cc(=O)oc(C)c1C(=O)NC1CC(C)(C)NC(C)(C)C1,-4.29%
17,FC(F)Oc1ccccc1C1CC(c2ccc(Br)s2)Nc2ncnn21 (stereo unspecified),12%
18,CCSC1=C(C#N)C(=O)n2c1cc1c2CCCC1,-0.37%
19,Cn1cccc1Cc1nnc(SCC(=O)NCc2ccc3c(c2)OCO3)n1CCc1ccccc1,-2.19%

# From PubChem BioAssay AID571 (The Scripps Research Institute Molecular Screening Center, 2007)
